In PMC5540273 (PLoS ONE, 2017):
Read-outs that look alike come from different tables or passages of the source.

How the values were obtained:
[1] = system: T1, ASK2; conditions: concentration: 1 μM,replicates: in singlicate; n = 1
T1 construct: gene MAP3K6

[2] = system: AURKA; conditions: concentration: 1 μM,replicates: in singlicate; n = 1
[3] = system: AURKB; conditions: concentration: 1 μM,replicates: in singlicate; n = 1
[4] = system: AURKC; conditions: concentration: 1 μM,replicates: in singlicate; n = 1
[5] = system: AXL; conditions: concentration: 1 μM,replicates: in singlicate; n = 1
[6] = system: T2, BIKE; conditions: concentration: 1 μM,replicates: in singlicate; n = 1
T2 construct: gene BMP2K

[7] = system: BLK; conditions: concentration: 1 μM,replicates: in singlicate; n = 1
[8] = system: BMPR1A; conditions: concentration: 1 μM,replicates: in singlicate; n = 1
[9] = system: BMPR1B; conditions: concentration: 1 μM,replicates: in singlicate; n = 1
[10] = system: BMPR2; conditions: concentration: 1 μM,replicates: in singlicate; n = 1
[11] = system: BMX; conditions: concentration: 1 μM,replicates: in singlicate; n = 1
[12] = system: BRAF; conditions: concentration: 1 μM,replicates: in singlicate; n = 1
[13] = system: T3, BRK; conditions: concentration: 1 μM,replicates: in singlicate; n = 1
T3 construct: gene PTK6

[14] = system: BRSK1; conditions: concentration: 1 μM,replicates: in singlicate; n = 1
[15] = system: BRSK2; conditions: concentration: 1 μM,replicates: in singlicate; n = 1
[16] = system: BTK; conditions: n = 1
[17] = system: BUB1; conditions: concentration: 1 μM,replicates: in singlicate; n = 1
[18] = system: CAMK1B; conditions: concentration: 1 μM,replicates: in singlicate; n = 1
[19] = system: CAMK1D; conditions: concentration: 1 μM,replicates: in singlicate; n = 1
[20] = system: CAMK1G; conditions: concentration: 1 μM,replicates: in singlicate; n = 1
[21] = concentration: 1 μM,replicates: in singlicate
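Also: KINOMEscan kinase panel screen.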

O=C(NCC1CC1)c1ccc(-c2cc(C(=O)NC3CC3)ccc2F)cc1 [GW810445]
%Inh [1]: 0%
%Inh [2]: 0%
%Inh [3]: 4%
%Inh [4]: 0%
%Inh [5]: 10%
%Inh [6]: 0%
%Inh [7]: 30%
%Inh [8]: 0%
%Inh [9]: 0%
%Inh [10]: 15%
%Inh [11]: 0%
%Inh [12]: 0%
%Inh [13]: 0%
%Inh [14]: 0%
%Inh [15]: 0%
%Inh [16, 21]: 0%
%Inh [17]: 22%
%Inh [18]: 21%
%Inh [19]: 0%
%Inh [20]: 0%

COc1cccc(OC)c1C(=O)Nc1cccc(-c2nn3ccccc3c2-c2ccnc(Nc3cccc(F)c3)n2)c1 [GSK361065]
%Inh [1]: 0%
%Inh [2]: 32%
%Inh [3]: 0%
%Inh [4]: 70%
%Inh [5]: 30%
%Inh [6]: 0%
%Inh [7]: 41%
%Inh [8]: 9%
%Inh [9]: 21%
%Inh [10]: 0%
%Inh [11]: 21%
%Inh [12]: 17%
%Inh [13]: 19%
%Inh [14]: 0%
%Inh [15]: 16%
%Inh [16, 21]: 0%
%Inh [17]: 11%
%Inh [18]: 0%
%Inh [19]: 13%
%Inh [20]: 0%

Cc1cccc(-c2nc(Nc3ccncc3)c3sccc3n2)n1 [GW869641]
%Inh [1]: 29%
%Inh [2]: 48%
%Inh [3]: 43%
%Inh [4]: 30%
%Inh [5]: 33%
%Inh [6]: 13%
%Inh [7]: 15%
%Inh [8]: 4%
%Inh [9]: 82%
%Inh [10]: 37%
%Inh [11]: 11%
%Inh [12]: 36%
%Inh [13]: 6%
%Inh [14]: 0%
%Inh [15]: 7%
%Inh [16, 21]: 58%
%Inh [17]: 54%
%Inh [18]: 16%
%Inh [19]: 24%
%Inh [20]: 7%

Cn1cc(-c2cccc3c(N)c(C(N)=O)nnc23)cn1
%Inh [1]: 33%
%Inh [2]: 6%
%Inh [3]: 27%
%Inh [4]: 53%
%Inh [5]: 22%
%Inh [6]: 70%
%Inh [7]: 6%
%Inh [8]: 16%
%Inh [9]: 21%
%Inh [10]: 72%
%Inh [11]: 15%
%Inh [12]: 30%
%Inh [13]: 8%
%Inh [14]: 11%
%Inh [15]: 18%
%Inh ([16]; 1 µM): 86%
%Inh [17]: 32%
%Inh [18]: 0%
%Inh [19]: 29%
%Inh [20]: 7%

C[C@@H](Oc1cc(-n2cnc3cc(-c4ccncc4)ccc32)sc1C(N)=O)c1ccccc1Cl [GSK479719]
%Inh [1]: 8%
%Inh [2]: 0%
%Inh [3]: 48%
%Inh [4]: 100%
%Inh [5]: 89%
%Inh [6]: 98.6%
%Inh [7]: 0%
%Inh [8]: 0%
%Inh [9]: 0%
%Inh [10]: 0%
%Inh [11]: 18%
%Inh [12]: 1%
%Inh [13]: 15%
%Inh [14]: 58%
%Inh [15]: 79%
%Inh [16, 21]: 0%
%Inh [17]: 23%
%Inh [18]: 18%
%Inh [19]: 6%
%Inh [20]: 0%

N#Cc1cccc(C(=O)NC2CCN(c3ccnc(Nc4ccc(F)cc4)n3)C2)c1 (stereo not shown) [GSK1379708]
%Inh [1]: 0%
%Inh [2]: 0%
%Inh [3]: 0%
%Inh [4]: 33%
%Inh [5]: 20%
%Inh [6]: 22%
%Inh [7]: 32%
%Inh [8]: 0%
%Inh [9]: 0%
%Inh [10]: 0%
%Inh [11]: 6%
%Inh [12]: 0%
%Inh [13]: 16%
%Inh [14]: 0%
%Inh [15]: 0%
%Inh [16, 21]: 0%
%Inh [17]: 31%
%Inh [18]: 0%
%Inh [19]: 5%
%Inh [20]: 0%

CN(c1cccc(CNc2nc(Nc3ccc4c(c3)CC(=O)N4)ncc2C(F)(F)F)c1)S(C)(=O)=O
%Inh [1]: 0%
%Inh [2]: 93.8%
%Inh [3]: 99.4%
%Inh [4]: 88%
%Inh [5]: 64%
%Inh [6]: 95%
%Inh [7]: 0%
%Inh [8]: 0%
%Inh [9]: 0%
%Inh [10]: 39%
%Inh [11]: 18%
%Inh [12]: 0%
%Inh [13]: 0%
%Inh [14]: 0%
%Inh [15]: 0%
%Inh [16, 21]: 0%
%Inh [17]: 2%
%Inh [18]: 9%
%Inh [19]: 14%
%Inh [20]: 15%

Cn1ccc2ncnc(Oc3ccc(NC(=O)Nc4cncc(C(F)(F)F)c4)c(Cl)c3)c21
%Inh [1]: 0%
%Inh [2]: 0%
%Inh [3]: 25%
%Inh [4]: 0%
%Inh [5]: 59%
%Inh [6]: 0%
%Inh [7]: 9%
%Inh [8]: 0%
%Inh [9]: 0%
%Inh [10]: 0%
%Inh [11]: 0%
%Inh [12]: 52%
%Inh [13]: 0%
%Inh [14]: 0%
%Inh [15]: 0%
%Inh [16, 21]: 0%
%Inh [17]: 0%
%Inh [18]: 0%
%Inh [19]: 0%
%Inh [20]: 0%
